Screening results as filed in PubChem.
G9a block = inhibitors of human histone lysine methyltransferase G9a. Q96KQ7. G9a H3K9 monomethylation, AlphaScreen, 2 h. Potency, µM (doses to about 102 µM), hits mostly inhibitors. 350,000 tested, 8.8% active. AID 504332; further: nearly all actives have a fitted effect of over 75% in size
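AlphaScreen read-out: biotin-H3K9 peptide (500 nM) methylation by 20 nM enzyme with 20 uM SAM, 2 h at room temperature after 15 min compound preincubation; anti-monomethyl H3K9 antibody plus donor/acceptor beads, 10 min dark.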
HP1b binding inh = HP1-beta chromodomain-methylated histone interaction inhibition; P83916; AlphaScreen HP1-beta / biotin-H3K9me3 peptide binding; Potency, µM (titrated, usually from 114 µM), hits mostly inhibitors; 390,000 tested, 0.56% active; AID 540317; further: nearly all actives have a fitted effect of over 70% in size
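AlphaScreen: HP1-beta (50 nM) preformed 30 min with biotin-H3(1-18)K9me3 peptide (50 nM) in PBS pH 7.4, 0.01% Tween-20. Compound added for 30 min at RT, then streptavidin donor/nickel chelate acceptor beads (10 ug/mL) for 30 min.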
JMJD2A Tudor inh = blocks the human JMJD2A Tudor domain. O75164. AlphaScreen JMJD2A-Tudor / H3K4me3 peptide binding. Potency, µM (highest dose often 114 µM), hits mostly inhibitors. 390,000 tested, 4.4% active; further: nearly all actives have a fitted effect of over 50% in size
BAZ2B inh = BAZ2B (human) inhibition; Q9UIF8; AlphaScreen BAZ2B-H3K14Ac peptide displacement; Potency, µM (doses to about 114 µM), most hits filed as inhibitors; 360,000 tested, 4.4% active; AID 504333; further: nearly all actives have a fitted effect of over 60% in size
Target sequence (Q9UIF8 whole entry, looked up): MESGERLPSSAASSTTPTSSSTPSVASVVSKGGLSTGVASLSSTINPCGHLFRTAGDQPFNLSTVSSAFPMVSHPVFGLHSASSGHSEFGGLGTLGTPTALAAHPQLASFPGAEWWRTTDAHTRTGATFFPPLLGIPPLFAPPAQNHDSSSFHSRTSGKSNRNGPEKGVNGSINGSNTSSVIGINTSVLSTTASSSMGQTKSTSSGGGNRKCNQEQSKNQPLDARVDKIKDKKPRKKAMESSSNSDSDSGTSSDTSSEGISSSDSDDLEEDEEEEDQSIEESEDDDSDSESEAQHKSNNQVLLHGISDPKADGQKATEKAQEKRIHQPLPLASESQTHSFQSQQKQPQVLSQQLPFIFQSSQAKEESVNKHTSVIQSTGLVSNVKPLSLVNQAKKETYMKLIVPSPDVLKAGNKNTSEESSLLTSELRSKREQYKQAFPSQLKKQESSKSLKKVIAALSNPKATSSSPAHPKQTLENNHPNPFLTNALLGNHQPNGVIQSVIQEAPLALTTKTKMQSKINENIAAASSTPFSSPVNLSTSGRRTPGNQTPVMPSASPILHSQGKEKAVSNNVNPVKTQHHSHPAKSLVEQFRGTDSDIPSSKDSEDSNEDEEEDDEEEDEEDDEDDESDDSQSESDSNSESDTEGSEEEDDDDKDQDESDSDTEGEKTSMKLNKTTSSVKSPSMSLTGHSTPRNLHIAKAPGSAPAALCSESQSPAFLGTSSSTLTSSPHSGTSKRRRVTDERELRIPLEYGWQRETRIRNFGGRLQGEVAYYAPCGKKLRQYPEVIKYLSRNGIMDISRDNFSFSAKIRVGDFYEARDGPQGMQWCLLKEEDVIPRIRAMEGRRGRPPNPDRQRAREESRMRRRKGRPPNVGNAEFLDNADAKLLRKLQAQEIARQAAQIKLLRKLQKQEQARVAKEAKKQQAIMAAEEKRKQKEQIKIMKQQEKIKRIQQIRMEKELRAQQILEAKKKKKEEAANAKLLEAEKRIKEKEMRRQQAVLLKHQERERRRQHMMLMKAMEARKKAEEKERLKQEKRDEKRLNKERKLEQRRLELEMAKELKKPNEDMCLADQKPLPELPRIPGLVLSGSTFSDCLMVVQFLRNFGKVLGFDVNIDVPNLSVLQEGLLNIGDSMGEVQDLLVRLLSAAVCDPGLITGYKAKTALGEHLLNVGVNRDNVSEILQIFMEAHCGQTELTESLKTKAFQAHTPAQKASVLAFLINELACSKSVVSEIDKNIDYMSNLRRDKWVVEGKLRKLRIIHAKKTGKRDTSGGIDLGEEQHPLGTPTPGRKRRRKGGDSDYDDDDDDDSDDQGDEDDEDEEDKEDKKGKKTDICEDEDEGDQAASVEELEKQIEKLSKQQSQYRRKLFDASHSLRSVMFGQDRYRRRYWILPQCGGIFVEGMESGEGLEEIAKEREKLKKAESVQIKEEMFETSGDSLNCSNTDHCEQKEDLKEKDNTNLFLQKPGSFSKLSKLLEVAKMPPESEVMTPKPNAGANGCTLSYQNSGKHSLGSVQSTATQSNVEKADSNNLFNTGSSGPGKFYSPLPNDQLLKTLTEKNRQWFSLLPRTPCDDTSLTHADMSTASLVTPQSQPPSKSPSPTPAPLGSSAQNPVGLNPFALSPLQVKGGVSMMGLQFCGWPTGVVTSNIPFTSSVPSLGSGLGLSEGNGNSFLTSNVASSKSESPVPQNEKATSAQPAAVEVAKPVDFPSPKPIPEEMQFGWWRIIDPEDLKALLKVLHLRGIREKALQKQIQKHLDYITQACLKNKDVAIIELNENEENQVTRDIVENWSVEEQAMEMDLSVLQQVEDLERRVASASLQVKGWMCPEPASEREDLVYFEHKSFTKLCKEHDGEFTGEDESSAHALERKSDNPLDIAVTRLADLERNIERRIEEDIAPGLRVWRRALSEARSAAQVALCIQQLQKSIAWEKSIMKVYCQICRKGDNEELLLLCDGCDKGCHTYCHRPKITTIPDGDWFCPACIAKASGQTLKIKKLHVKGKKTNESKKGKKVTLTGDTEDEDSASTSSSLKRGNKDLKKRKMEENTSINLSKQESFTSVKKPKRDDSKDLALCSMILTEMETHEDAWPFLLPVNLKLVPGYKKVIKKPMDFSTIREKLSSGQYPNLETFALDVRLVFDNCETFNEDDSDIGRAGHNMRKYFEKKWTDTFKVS
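Protein-peptide AlphaScreen: BAZ2B 50 nM, b-H3K14Ac 50 nM, 1x PBS pH 7.4 + 0.01% Tween-20. Preincubation 30 min RT; cpd 30 min RT (top 110 uM); beads 20 min RT, light-protected.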
Sfp PPTase inh = blocks B. subtilis Sfp PPTase activity; 310,000 tested, 3.5% active; Biochemical Sfp PPTase activity, qHTS; Potency, µM, usual class: inhibitors;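 further: the enzyme is Sfp with the accession as filed and its product quenches rhodamine fluorescence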
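Buffer: 50 mM Hepes-Na pH 7.6, 10 mM MgCl2, 0.01% Nonidet P-40, 0.01% BSA. Enzyme 15 nM, pre-exposed to compound 15 min; substrates then added and fluorescence change tracked over 30 min.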
L3MBTL1 inh = inhibitors of human L3MBTL1; AID 485360; AlphaScreen L3MBTL1–H3K9me1 peptide binding; 230,000 tested, 0.66% active; Potency, µM (doses to about 57.1 µM), hits mostly inhibitors; further: nearly all actives have a fitted effect of over 60% in size
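L3MBTL1 50 nM + b-AHA-H3(1-15)K9me1 75 nM, 30 min RT; compound added, 30 min RT; streptavidin donor/Ni-chelate acceptor beads 10 ug/mL each final, 30 min RT dark; AlphaScreen read.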
Hits are given with their value; i = inactive; ? = inconclusive; nt = no result shown; [ ] = another dose, or the depositor's remark. Compounds with a hit are over-represented: about 12% of the library has one in this group of screens. The call rests on the fitted dose curve; in most records, active means well fitted curve in the direction sought with a large enough effect; inconclusive means small, poorly fitted or top-dose-only effect, or another doubt; inactive means no such curve, though single readings can be large; an effect the other way counts as inactive or inconclusive.

SMILES	G9a block	HP1b binding inh	JMJD2A Tudor inh	BAZ2B inh	Sfp PPTase inh	L3MBTL1 inh
S=C(Nc1ccccn1)NC1CCCCC1	i[12.7 µM]	i	i	?	?	i
Cc1cc2cc(CN(Cc3ccco3)C(=S)NCC3CCCO3)c(=O)[nH]c2cc1C (stereo unspecified)	?	i	?	?	50µM	i
Cc1cccc(-n2c(CCn3nc(C)c([N+](=O)[O-])c3C)n[nH]c2=S)c1	0.45µM	i	20µM	i	i	nt
Cn1c(=O)[nH]c2cc(-c3noc(-c4cccc(Cl)c4)n3)ccc21	i	i	i	i	nt	nt
CCOc1cc(/C=C2/SC(=S)N(Cc3ccccc3)C2=O)ccc1O	44.7µM	?	50.1µM	22.4µM	i	nt
C=CCn1c(N)c(C(=O)NC2CCCCC2)sc1=S	i	i	i	i	15.8µM	i[11.4 µM]
CCOC(=O)CSc1nc2sc3c(c2c(=O)n1Cc1ccccc1)CC(C)CC3 (stereo unspecified)	i	i	i	i	nt	nt
Cc1ccc(N=Cc2c(O)ccc3ccccc23)cc1F	1.3µM	i	56µM	i	i	i
CC1=NN(c2nc(-c3ccc(C)cc3)cs2)C(=O)C1N=Nc1ccc2ccccc2c1 (stereo unspecified)	1µM	i	?	?	i	i
O=C(Cc1ccc(F)cc1)NCc1ccc2c(c1)CCN2C(=O)c1ccc(F)cc1	i	i	i	i	nt	nt
COc1cc(OC)cc(C(=O)Nc2ccc3nc4c(c(Nc5ccc(OC)c(OC)c5)c3c2)CCCC4)c1	18µM	?	?	10µM	nt	nt
CCCC[C@@H]1C=C(C(=O)O)[C@H](c2ccc(C)cc2)N1S(=O)(=O)c1ccc(C)cc1	nt	i	i	nt	nt	i
CCSc1ccccc1C(=O)Nc1ccc(-c2nc3ccccc3s2)c(O)c1	i	i	i	i	nt	nt
O=C(C1CCCN(Cc2ccc3c(c2)OCO3)C1)N1CCCC1 (stereo unspecified)	10µM	?	39.8µM	56.2µM	i	i
S=C(NCCCc1cnc[nH]1)NCCN(Cc1ccc(Cl)c(Cl)c1)c1ccc(Br)cn1	nt	nt	56.2µM	nt	nt	nt
Cc1cc(C)nc(NCC(O)COc2ccccc2C)n1 (stereo unspecified)	44.7µM	i	i	i	i	i
Cc1ccc(S(=O)(=O)CCc2nnc(NC(=O)c3ccccn3)s2)cc1	i	i	11µM	3.2µM	i	?
O=S(=O)(c1cccc2ccccc12)N1CCCCC1	nt	i	i	i	i	nt
CCc1nnc(SCc2cc(C)ccc2C)c2cc3sc(C)cc3n12	10µM	i	i	i	nt	nt
O=C(Cn1c(=O)nc(-c2ccccc2)c2ccccc21)NCc1ccccc1Cl	i	i	i	i	nt	nt
Cc1cccc(Cn2c(CNS(=O)(=O)c3ccc(C(C)C)cc3)nc3cccnc32)c1	i	i	i	i	nt	nt
COc1ccc2oc(C(=O)N3CCN(S(=O)(=O)c4cccc([N+](=O)[O-])c4)CC3)c(C)c2c1	i	i	i	i	i	nt
COc1ccc(C(=O)NCCc2sc(-c3cccc(F)c3)nc2C)cc1	i	i	i	i	nt	nt
CCc1ccc(N(C(=O)CNC(=O)c2ccco2)C(C(=O)NC2CCCC2)c2cccnc2)cc1 (stereo unspecified)	i	i	50µM	i	i	nt
Cc1ccc(/C=C/c2ccc3cccc(O)c3n2)s1	28µM	i	i	i	i	nt
SMILES	G9a block	HP1b binding inh	JMJD2A Tudor inh	BAZ2B inh	Sfp PPTase inh	L3MBTL1 inh
COc1ccc(-n2c(Cc3cccn3C)nnc2SCC(N)=O)cc1	50.1µM	i	i	i	?	i
O=[N+]([O-])c1ccc(N2CCN(c3ccc(O)cc3)CC2)cn1	11µM	?	?	?	56µM	nt
CC(=O)c1ccc(NC(=O)c2c3c(nc4ccccc24)C(=O)N(C2CCCCC2)C3)cc1	i	i	i	i	nt	nt
CCN(Cc1ccccc1)S(=O)(=O)c1ccc2c(c1)CC(C)N2C(=O)C1CCC1 (stereo unspecified)	i	i	i	i	nt	nt
Cc1cc(CNC(=O)c2ccc(C)c([N+](=O)[O-])c2)c2ccccc2n1	35.5µM	i	i	i	i	i
COc1cccc(CNC2CCCCCCC2)c1OC	nt	i	35µM	?	i	i
CCN(CC)N=Nc1ccc(C(=O)O)cc1	2µM	i	i	i	i	i
Cc1ccc(-c2nn3c(=O)cc(CN4CCN(C(=O)/C=C/c5ccccc5)CC4)nc3s2)cc1	i	i	i	i	nt	nt
COc1cccc(C2C=C(c3ccc(OC)cc3OC)Nc3nnnn32)c1 (stereo unspecified)	45µM	i	i	i	i	i
C=CCOc1ccc(C2c3c(oc4ccc(C)cc4c3=O)C(=O)N2CCCN2CCOCC2)cc1 (stereo unspecified)	?	i	i	i	nt	nt
COCCn1c(=O)c(-c2ccc(Cl)cc2)nc2cnc(N3CCNCC3)nc21	i[0.501 µM]	nt	nt	nt	i	nt
O=[N+]([O-])c1cccc2c(Cl)ccnc12	nt	i	i	i	79µM	i
CCC(CC)c1nn2c(=O)cc(COc3ccc(NC(=O)c4ccccc4C)cc3)nc2s1	i	i	i	i	nt	nt
COc1cc(Cl)c(C)cc1NC(=O)c1cccc(OC)c1OC	i	i	i	i	i	i
Cc1cccc(OCc2nnc(SCC(=O)Nc3ccc(N4CCOCC4)cc3)o2)c1	i	i	i	i	i	nt
Cc1cccc(C)c1NC(=O)Cn1c(=O)n(Cc2ccccc2)c(=O)c2c(C)c(C(=O)N(C)C)sc21	i	i	i	i	nt	nt
CCCCOc1ccc(Cn2c(=O)sc3ccccc32)cc1OC	i	i	i	i	nt	nt
Cc1cccc(-n2c(C)c(-c3ccccc3)[nH]c2=S)c1	nt	?	35µM	?	3.5µM	i
O=C1CNC(=O)/C(=C/c2ccco2)N1	i	i	i	i	i	35.5µM
COc1ccccc1N1CCN(C(=O)c2ccc3[nH]c4c(c3c2)CCCC4)CC1	?	?	50.1µM	44.7µM	i	i
CCOC(=O)c1c(NC(=O)c2cc(=O)c3ccc(C)cc3o2)sc(C)c1C	i	i	i	i	nt	nt
Cc1ccnc2nc(C(=O)Nc3nccs3)nn12	?	i	10µM	?	i	nt
C=CCn1c(COc2ccccc2)nnc1SCc1ccc(C#N)cc1	i	i	i[11.4 µM]	i	i	i
CCOc1ccccc1N1CCN(C(=S)NCc2ccco2)CC1	50.1µM	i	i	i	i	?
Cc1ccc(C)c(Nc2nnc(-n3nc(C)cc3C)c3ccccc23)c1	i	i	i	i	nt	nt
C/C=C/c1ccc(OCCOCCNCc2ccccc2)c(OC)c1	7.9µM	i	28µM	50µM	i	i
CCN(CC)c1ccc(C(=O)NC(=S)N2CCN(Cc3ccc4c(c3)OCO4)CC2)cc1	40µM	i	?	?	i	?
COCCCNc1nc2ccccc2nc1NS(=O)(=O)c1cccc(Cl)c1	i[12.7 µM]	i	i	i	i	nt
CCc1c(C(=O)NNC(=S)Nc2ccc(S(=O)(=O)Nc3ncccn3)cc2)csc1C	20µM	i	i	i	i	nt
